Our source for the outcome and AC50 values is PubChem BioAssay (EPA / NIEHS).

SMILES strings stand for the structures. Activity calls are given as the source filed them. Rule for the calls: active = hit-call score of the fitted dose curve at least 0.9, where 1 is the maximum; inactive = score below 0.9.

The nature of assay [1]: ATG_GLI_CIS: Attagene CIS-FACTORIAL HepG2 Assay for human Zinc Finger Protein GLI1 (AID 2282945). To be noted: HepG2, Attagene cis-factorial reporter mRNA, GLI element; actives raise or lower the signal. The method, boiled down:
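Bidirectional curve fits relative to DMSO, using reporter mRNA levels from RT-PCR plus capillary electrophoresis. Cells were HepG2 transiently carrying cis-regulated reporter constructs, harvested 24 h after dosing.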

The target of assay [2] is Bile acid receptor (Homo sapiens) (UniProt Q96RI1). The assay is described as follows: ATG_IR1_CIS: Attagene CIS-FACTORIAL HepG2 Assay for human Nuclear Receptor Subfamily 1 Group H Member 4 (NR1H4), IR1 submotif (AID 2282946). To be noted: IR1 reporter transcription, actives raise or lower the signal. A digest of the protocol: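 Cells (human HepG2) carry transiently transfected cis-promoter reporter transcription units. Compounds are incubated 24 h, total RNA is reverse-transcribed and amplified, and labelled fragments are resolved by capillary electrophoresis. Curves use DMSO as baseline.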

Assay [3] in a line: ATG_GRE_CIS: Attagene CIS-FACTORIAL HepG2 Assay for human Glucocorticoid Response Elements (GRE) (AID 2282947). The settings on record: HepG2 GRE cis-reporter, Attagene multiplex mRNA; actives raise or lower the signal. The method, boiled down:
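Transient MRTU transfection of human HepG2 liver cells; cis-regulated reporters report endogenous factors. 24 h dosing → RNA isolation → RT-PCR → 6-FAM primer extension → HpaI cut → CE fragment analysis. Bidirectional fit, DMSO negative control.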

Assay [4] in a line: ATG_ISRE_CIS: Attagene CIS-FACTORIAL HepG2 Assay for human Interferon Regulatory Factor 1 (IRF1) binding to an Interferon-Stimulated Response Element (ISRE) (AID 2282948). To be noted: HepG2 ISRE cis-reporter (Attagene), mRNA transcription readout; actives raise or lower the signal. A digest of the protocol: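 Cell-based cis-reporter assay; HepG2; 24 h exposure; reporter mRNA by RT-PCR plus capillary electrophoresis fluorescence; activity in either direction scored relative to DMSO.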

Assay [5] in a line: ATG_M_32_CIS: Attagene CIS-FACTORIAL HepG2 Assay for M32 Transcription Factor (Internal Marker) (AID 2282949).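 Note: background control marker of the multiplexed CIS panel rather than a real target.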 To be noted: HepG2 Attagene cis-factorial M32 reporter, mRNA; actives raise or lower the signal. The method, boiled down: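 Fluorescent capillary electrophoresis peaks of HpaI-digested, FAM-labelled RT-PCR reporter products give the signal. Source: transiently transfected human liver HepG2 cells, 24 h after chemical dosing; bidirectional fitting against DMSO.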

A short description of assay [6]: ATG_M_06_CIS: Attagene CIS-FACTORIAL HepG2 Assay for M06 Transcription Factor (Internal Marker) (AID 2282950). The settings on record: HepG2 Attagene CIS-FACTORIAL M06 internal marker reporter; actives raise or lower the signal. A digest of the protocol: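 Fluorescence-labelled RT-PCR products from cis-promoter reporter units, cut with HpaI and resolved by capillary electrophoresis, give the signal. Cells are human HepG2, dosed for 24 h. Serves as background control, fitted relative to DMSO.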

For assay [7], the target named is Hypoxia-inducible factor 1-alpha (Homo sapiens) (UniProt Q16665). The assay is described as follows: ATG_HIF1a_CIS: Attagene CIS-FACTORIAL HepG2 Assay for human Hypoxia Inducible Factor 1 (HIF1A) (AID 2282951). The settings on record: HepG2 Attagene cis-factorial HIF1a reporter transcription; actives raise or lower the signal. A digest of the protocol: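 In this multiplexed cell assay, HepG2 cells bearing transfected cis reporters are dosed for 24 h and reporter mRNA is read by RT-PCR plus capillary electrophoresis; signal increases and decreases are both scored against DMSO.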

Assay [8] concerns the target Hepatocyte nuclear factor 6 (Homo sapiens) (UniProt Q9UBC0). The assay is described as follows: ATG_HNF6_CIS: Attagene CIS-FACTORIAL HepG2 Assay for human Hepatocyte Nuclear Factor 6 (HNF6) (AID 2282952). The settings on record: HepG2 Attagene cis-factorial HNF6 reporter transcription; actives raise or lower the signal. A digest of the protocol: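 Cells are HepG2 carrying transiently transfected cis-promoter reporter units. Treatment lasts 24 h, after which reporter transcripts are reverse-transcribed, amplified, FAM-labelled and sized by capillary electrophoresis. DMSO serves as baseline.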

For assay [9], the target named is Heat shock factor protein 1 (Homo sapiens) (UniProt Q00613). In words: ATG_HSE_CIS: Attagene CIS-FACTORIAL HepG2 Assay for human Heat Shock Transcription Factor 1 (HSE) (AID 2282953). To be noted: HepG2 HSE cis-reporter, Attagene RNA transcription; actives raise or lower the signal. A digest of the protocol: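 After a 24 h incubation with test chemical, transfected HepG2 cells were harvested for RNA; reporter transcripts were measured by RT-PCR and capillary electrophoresis. Values reflect gain or loss of signal relative to DMSO.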

A short description of assay [10]: ATG_MRE_CIS: Attagene CIS-FACTORIAL HepG2 Assay for human Metal Responsive Element (MRE) (AID 2282954). The settings on record: HepG2 MRE cis-reporter transcription, Attagene multiplex; actives raise or lower the signal. The method, boiled down: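 Transient MRTU transfection of HepG2 (FuGene 6); 24 h dosing; total RNA → oligo(dT) RT, PCR, 6-FAM primer extension, HpaI cut, CE. Bidirectional fit vs DMSO.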

Assay [11] in a line: ATG_PBREM_CIS: Attagene CIS-FACTORIAL HepG2 Assay for human Phenobarbital-responsive Enhancer Module (PBREM) (AID 2282955). The settings on record: HepG2 PBREM cis-reporter, Attagene multiplexed transcription; actives raise or lower the signal. A digest of the protocol: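 After a 24 h incubation with test chemical, transfected HepG2 cells yield total RNA; reporter-specific RT-PCR products are fluorescently labelled, HpaI-digested and resolved by capillary electrophoresis against ROX size standards.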

The target of assay [12] is Paired box protein Pax-6 (Homo sapiens) (UniProt P26367). The assay is described as follows: ATG_Pax6_CIS: Attagene CIS-FACTORIAL HepG2 Assay for human Paired Box 6 (PAX6) (AID 2282956). To be noted: HepG2 CIS-FACTORIAL PAX6 reporter transcription, RNA readout; actives raise or lower the signal. A digest of the protocol:
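Multiplexed cis-reporter HepG2 system; 24 h treatment; reporter mRNA read by RT-PCR/CE fluorescence; bidirectional fit vs DMSO.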

Assay [13] in a line: ATG_PXRE_CIS: Attagene CIS-FACTORIAL HepG2 Assay for human Pregnane X Receptor Element (PXRE) (AID 2282957). The settings on record: HepG2 Attagene CIS-FACTORIAL PXRE reporter, mRNA; actives raise or lower the signal. A digest of the protocol:
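Multiplexed cis-reporter assay in transiently transfected human HepG2 cells; 24 h chemical exposure. Reporter transcripts quantified by RT-PCR with fluorescent labeling and capillary electrophoresis.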

Assay [14] is described as follows: ATG_PPRE_CIS: Attagene CIS-FACTORIAL HepG2 Assay for human Peroxisome Proliferator-activated Response Element (PPRE) (AID 2282958). To be noted: HepG2 PPRE cis-element reporter, Attagene transcription factor profiling; actives raise or lower the signal. The method, boiled down: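 Multiplexed reporter transcription units under cis-regulatory promoters were transfected into HepG2 cells to capture endogenous factor activity. A 24 h incubation preceded RNA isolation and fluorescent RT-PCR fragment analysis.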

Assay [15] in a line: ATG_RORE_CIS: Attagene CIS-FACTORIAL HepG2 Assay for human RAR-related Orphan Receptor Element (RORE) (AID 2282959). To be noted: HepG2 Attagene cis-factorial RORE reporter, mRNA; actives raise or lower the signal. A digest of the protocol:
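Fluorescence intensity of reporter-specific cDNA fragments, separated by capillary electrophoresis, gives the signal. Source: HepG2 liver cells transiently transfected with cis-element reporters and exposed 24 h; DMSO-normalized bidirectional fit.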

The nature of assay [16]: ATG_Sox_CIS: Attagene CIS-FACTORIAL HepG2 Assay for human SRY-box transcription factor (SOX) (AID 2282960). The settings on record: HepG2 Attagene cis-factorial SOX reporter, mRNA; actives raise or lower the signal. A digest of the protocol: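 After 24 h of chemical treatment, transfected HepG2 reporter cells are lysed for total RNA. Transcript levels come from RT-PCR with labelled primer extension and capillary electrophoresis, analysed bidirectionally versus DMSO.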

In assay [17] the target is Transcription factor Sp1 (Homo sapiens) (UniProt P08047). The assay is described as follows: ATG_Sp1_CIS: Attagene CIS-FACTORIAL HepG2 Assay for human Specificity Protein 1 (Sp1) (AID 2282961). The settings on record: HepG2 Sp1 cis-reporter transcription, actives raise or lower the signal. A digest of the protocol: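 Sp1-driven reporter mRNA, read as capillary electrophoresis fluorescence after RT-PCR, in transiently transfected HepG2 cells dosed for 24 h; signal change in either direction relative to DMSO.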

Assay [18] in a line: ATG_SREBP_CIS: Attagene CIS-FACTORIAL HepG2 Assay for human Sterol Regulatory Element Binding (SREBP) (AID 2282962). The settings on record: HepG2 Attagene cis-factorial SREBP reporter, mRNA; actives raise or lower the signal. The method, boiled down:
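mRNA induction of transfected cis-promoter reporters in HepG2 cells, 24 h post-dose. Detection: RT-PCR with 6-FAM-labelled products, HpaI digest, capillary electrophoresis. DMSO served as negative control and baseline.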

Assay [19] addresses Signal transducer and activator of transcription 3 (Homo sapiens) (UniProt P40763). The assay is described as follows: ATG_STAT3_CIS: Attagene CIS-FACTORIAL HepG2 Assay for human Signal Transducer and Activator of Transcription 3 (STAT3) (AID 2282963). The settings on record: HepG2, Attagene cis-factorial STAT3 reporter transcription; actives raise or lower the signal. A digest of the protocol: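 Endogenous STAT3-responsive cis-element activity was read in transiently transfected HepG2 cells after 24 h treatment. Reporter transcripts were quantified via RT-PCR and capillary electrophoresis, with DMSO as negative control and bidirectional curve fitting.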

The nature of assay [20]: ATG_TA_CIS: Attagene CIS-FACTORIAL HepG2 Assay for human TA Basal Promoter (AID 2282964). The settings on record: HepG2 Attagene CIS-factorial TA basal promoter reporter; actives raise or lower the signal. A digest of the protocol:
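Multiplexed mRNA reporter assay, HepG2, 24 h. Reporter cDNA amplified, 6-FAM primer-extended, HpaI-cut, CE-sized; DMSO = negative control and baseline.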

Chain of Bile acid receptor (Homo sapiens) (Q96RI1 whole entry, looked up, the tested form may be a part): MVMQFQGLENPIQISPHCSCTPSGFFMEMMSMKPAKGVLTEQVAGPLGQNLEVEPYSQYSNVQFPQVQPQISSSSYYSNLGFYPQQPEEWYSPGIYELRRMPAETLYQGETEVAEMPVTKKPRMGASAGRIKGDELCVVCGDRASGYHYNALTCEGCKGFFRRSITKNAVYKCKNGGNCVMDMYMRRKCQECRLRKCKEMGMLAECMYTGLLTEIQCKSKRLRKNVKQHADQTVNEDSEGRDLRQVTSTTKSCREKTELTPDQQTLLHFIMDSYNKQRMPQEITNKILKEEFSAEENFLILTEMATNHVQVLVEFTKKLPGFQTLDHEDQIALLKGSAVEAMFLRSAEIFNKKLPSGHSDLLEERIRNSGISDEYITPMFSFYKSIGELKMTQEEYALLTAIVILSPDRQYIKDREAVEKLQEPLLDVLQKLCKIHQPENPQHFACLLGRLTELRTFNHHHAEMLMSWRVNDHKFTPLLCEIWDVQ
Chain of Paired box protein Pax-6 (Homo sapiens) (P26367 whole entry, looked up): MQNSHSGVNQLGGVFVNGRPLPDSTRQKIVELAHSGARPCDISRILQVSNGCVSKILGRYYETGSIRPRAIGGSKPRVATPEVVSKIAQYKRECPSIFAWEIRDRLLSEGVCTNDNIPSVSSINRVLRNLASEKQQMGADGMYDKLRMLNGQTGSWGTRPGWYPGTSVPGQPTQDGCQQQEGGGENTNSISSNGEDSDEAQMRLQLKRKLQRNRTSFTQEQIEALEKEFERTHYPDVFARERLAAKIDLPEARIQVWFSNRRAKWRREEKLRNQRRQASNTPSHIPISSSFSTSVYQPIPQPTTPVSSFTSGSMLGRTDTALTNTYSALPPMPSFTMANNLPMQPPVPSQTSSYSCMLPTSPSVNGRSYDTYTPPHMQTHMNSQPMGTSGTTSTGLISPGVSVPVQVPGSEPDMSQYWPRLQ
Chain of Heat shock factor protein 1 (Homo sapiens) (Q00613 whole entry, looked up): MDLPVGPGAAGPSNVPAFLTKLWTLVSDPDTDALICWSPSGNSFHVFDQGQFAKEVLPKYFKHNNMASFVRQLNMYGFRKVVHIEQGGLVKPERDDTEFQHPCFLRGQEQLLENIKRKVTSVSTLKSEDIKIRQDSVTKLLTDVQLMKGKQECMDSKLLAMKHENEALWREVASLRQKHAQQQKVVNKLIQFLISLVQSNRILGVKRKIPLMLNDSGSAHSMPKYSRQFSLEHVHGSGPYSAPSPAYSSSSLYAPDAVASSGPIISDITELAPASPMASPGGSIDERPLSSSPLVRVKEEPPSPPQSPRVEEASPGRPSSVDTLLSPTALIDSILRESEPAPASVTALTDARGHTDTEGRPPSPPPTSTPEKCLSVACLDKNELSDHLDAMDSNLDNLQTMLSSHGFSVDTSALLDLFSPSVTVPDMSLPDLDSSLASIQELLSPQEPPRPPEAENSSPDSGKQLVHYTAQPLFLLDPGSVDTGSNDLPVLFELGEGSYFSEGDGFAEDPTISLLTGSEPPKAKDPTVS
Chain of Hypoxia-inducible factor 1-alpha (Homo sapiens) (Q16665 whole entry, looked up): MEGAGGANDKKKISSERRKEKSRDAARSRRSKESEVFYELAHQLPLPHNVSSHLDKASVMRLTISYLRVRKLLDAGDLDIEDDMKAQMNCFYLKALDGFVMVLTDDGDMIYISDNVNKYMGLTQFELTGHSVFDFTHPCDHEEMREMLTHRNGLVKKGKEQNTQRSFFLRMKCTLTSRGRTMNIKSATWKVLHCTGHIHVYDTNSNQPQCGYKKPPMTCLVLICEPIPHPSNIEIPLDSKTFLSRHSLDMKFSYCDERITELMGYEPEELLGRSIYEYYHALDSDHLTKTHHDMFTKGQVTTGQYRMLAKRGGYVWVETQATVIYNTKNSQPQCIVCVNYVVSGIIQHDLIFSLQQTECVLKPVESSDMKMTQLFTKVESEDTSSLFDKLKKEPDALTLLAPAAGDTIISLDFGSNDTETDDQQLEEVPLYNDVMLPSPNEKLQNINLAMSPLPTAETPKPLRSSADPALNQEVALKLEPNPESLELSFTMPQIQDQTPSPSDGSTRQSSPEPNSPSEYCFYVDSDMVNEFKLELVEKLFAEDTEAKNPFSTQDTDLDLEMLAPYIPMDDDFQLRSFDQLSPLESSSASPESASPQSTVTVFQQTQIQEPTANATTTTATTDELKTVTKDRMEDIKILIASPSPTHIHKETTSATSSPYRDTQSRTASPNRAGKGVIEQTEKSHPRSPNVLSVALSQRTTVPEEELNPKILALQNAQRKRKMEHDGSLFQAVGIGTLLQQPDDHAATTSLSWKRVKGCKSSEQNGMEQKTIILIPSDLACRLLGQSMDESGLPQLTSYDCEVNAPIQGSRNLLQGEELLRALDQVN
Chain of Signal transducer and activator of transcription 3 (Homo sapiens) (P40763 whole entry, looked up): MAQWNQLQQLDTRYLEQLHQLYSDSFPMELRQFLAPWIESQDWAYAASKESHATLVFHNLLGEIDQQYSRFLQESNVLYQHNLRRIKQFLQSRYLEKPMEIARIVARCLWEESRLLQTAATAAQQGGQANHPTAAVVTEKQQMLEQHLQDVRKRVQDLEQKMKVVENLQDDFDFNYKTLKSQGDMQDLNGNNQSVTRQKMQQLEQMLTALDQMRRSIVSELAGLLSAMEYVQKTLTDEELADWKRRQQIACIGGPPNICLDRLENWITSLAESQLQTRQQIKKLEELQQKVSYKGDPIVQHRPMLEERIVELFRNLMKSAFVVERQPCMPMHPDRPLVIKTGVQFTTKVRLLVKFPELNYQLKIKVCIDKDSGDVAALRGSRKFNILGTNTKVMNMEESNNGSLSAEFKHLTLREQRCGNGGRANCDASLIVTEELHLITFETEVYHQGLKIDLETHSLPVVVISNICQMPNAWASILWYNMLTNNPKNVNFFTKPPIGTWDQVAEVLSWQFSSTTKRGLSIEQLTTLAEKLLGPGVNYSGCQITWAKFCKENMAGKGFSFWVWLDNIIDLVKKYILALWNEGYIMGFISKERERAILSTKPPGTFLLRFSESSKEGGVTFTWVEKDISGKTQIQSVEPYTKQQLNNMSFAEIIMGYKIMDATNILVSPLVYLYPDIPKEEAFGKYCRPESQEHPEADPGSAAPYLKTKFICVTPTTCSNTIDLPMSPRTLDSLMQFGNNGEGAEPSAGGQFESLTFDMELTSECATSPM
Chain of Transcription factor Sp1 (Homo sapiens) (P08047 whole entry, looked up): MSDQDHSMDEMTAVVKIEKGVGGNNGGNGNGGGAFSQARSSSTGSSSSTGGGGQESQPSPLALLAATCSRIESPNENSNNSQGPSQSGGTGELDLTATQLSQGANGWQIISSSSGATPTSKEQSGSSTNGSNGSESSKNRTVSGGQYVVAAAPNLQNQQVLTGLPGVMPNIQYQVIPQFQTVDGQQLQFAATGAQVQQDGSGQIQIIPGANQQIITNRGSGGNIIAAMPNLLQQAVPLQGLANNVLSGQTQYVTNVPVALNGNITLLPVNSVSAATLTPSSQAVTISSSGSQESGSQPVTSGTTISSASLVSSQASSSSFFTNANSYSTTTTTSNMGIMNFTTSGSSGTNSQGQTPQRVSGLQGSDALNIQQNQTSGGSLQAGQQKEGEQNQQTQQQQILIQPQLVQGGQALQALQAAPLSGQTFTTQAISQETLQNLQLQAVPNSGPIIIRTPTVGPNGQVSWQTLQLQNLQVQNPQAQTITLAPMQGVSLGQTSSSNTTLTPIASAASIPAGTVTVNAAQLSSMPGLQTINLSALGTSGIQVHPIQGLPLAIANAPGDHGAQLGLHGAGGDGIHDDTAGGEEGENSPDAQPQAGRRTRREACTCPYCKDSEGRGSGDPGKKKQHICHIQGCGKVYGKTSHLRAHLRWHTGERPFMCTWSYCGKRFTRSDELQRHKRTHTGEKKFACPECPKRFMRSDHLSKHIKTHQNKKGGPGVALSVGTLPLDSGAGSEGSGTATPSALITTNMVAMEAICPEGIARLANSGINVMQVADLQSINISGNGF
Chain of Hepatocyte nuclear factor 6 (Homo sapiens) (Q9UBC0 whole entry, looked up): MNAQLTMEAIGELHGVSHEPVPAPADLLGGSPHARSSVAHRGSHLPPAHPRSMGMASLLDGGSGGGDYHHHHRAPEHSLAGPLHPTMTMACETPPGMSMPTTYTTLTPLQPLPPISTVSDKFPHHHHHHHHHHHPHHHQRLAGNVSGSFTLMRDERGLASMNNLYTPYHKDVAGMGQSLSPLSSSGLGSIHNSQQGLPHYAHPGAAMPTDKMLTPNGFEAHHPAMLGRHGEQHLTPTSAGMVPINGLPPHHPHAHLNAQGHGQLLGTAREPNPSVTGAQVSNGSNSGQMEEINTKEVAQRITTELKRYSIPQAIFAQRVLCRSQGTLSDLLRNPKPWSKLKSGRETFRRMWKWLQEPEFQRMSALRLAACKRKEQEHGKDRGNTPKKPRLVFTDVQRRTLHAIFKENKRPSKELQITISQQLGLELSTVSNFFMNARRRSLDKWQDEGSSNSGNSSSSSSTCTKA

Consider `CCC(Cc1c(I)cc(I)c(N)c1I)C(=O)O` (stereo not given), for which the compound was classed as inactive in assay [1], in [2], in assay [3], in [5], in assay [6] and in assay [7]. Besides, the result in assay [8], in assay [9], in [10], in assay [11], in [12] and in [15] was inactive. Besides, the compound was called inactive in assay [19] and in assay [20]. Also, the AC50 (as a rule, the concentration giving half of the maximal activity seen) in [4] is 88.5 µM (active); in [13], 151 µM (active); in assay [14] it was 39.7 µM (active); in [16], 137 µM (active); in [17], 88.5 µM (active); in assay [18] it was 24.1 µM (active).

With `CC(C)C(=O)OCc1ccccc1`, the result in assay [1], in assay [2], in [3], in assay [4], in [5] and in assay [6] was inactive. The result in assay [7], in assay [8], in assay [9], in assay [10], in assay [11] and in assay [12] was inactive. In addition, the compound was classed as inactive in assay [13], in assay [14], in [15], in assay [16], in assay [17] and in assay [18]. Further, the result in [19] and in [20] was inactive.

As for `N#CCCOCCC#N`, the outcome in [1], in assay [2], in assay [3], in assay [4], in assay [5] and in assay [6] was inactive. Moreover, the outcome in [7], in assay [8], in assay [9], in assay [10], in [11] and in [12] was inactive. The result in assay [13], in assay [14], in [15], in assay [16], in assay [17] and in assay [18] was inactive. Further, the compound was called inactive in assay [19] and in assay [20].
